Results published in the supplement of paper PMC4954754.
± gives the uncertainty stated by the source.

tested on: HEK293T-Rex ERSE-FLuc; experiment: ERSE-FLuc reporter activation, triplicate confirmation, relative to 500 nM thapsigargin (% of thapsigargin); higher = stronger ATF6/ERSE reporter activation; conditions: 6.8 µM; 18 h; screen: confirmation
Method: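 HEK293T-Rex cells stably expressing the ERSE-firefly luciferase (BiP promoter, ATF6-preferring) or XBP1-splicing Renilla luciferase (IRE1/XBP1s) reporter, 1536-well plates, compound at 6.8 µM for 18 hr at 37 °C; luminescence read […] and expressed as % activation = 100*(compound - median DMSO)/(median 500 nM thapsigargin - median DMSO). Primary screen was single-pass; confirmation screen in triplicate (mean ± SD).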

In order of rising ERSE-FLuc reporter activation:
1. COc1cccc(Nc2nc(-c3ccc(OC)c(F)c3)cs2)c1  25.2 ± 4.3
2. Cc1ccc(O)c(-c2cc(-c3ccc(F)cc3)n[nH]2)c1  25.5 ± 7.2
3. CCCNc1ccnc(N2CCc3ccccc3C2)n1  25.7 ± 11
4. CCOc1ccc(NC(=O)c2cccc(F)c2)c([N+](=O)[O-])c1  25.9 ± 2.4
5. COc1ccc(C(=O)Nc2nnc(-c3cccs3)s2)cc1  26.3 ± 5
6. O=C(Nc1ccc2nc(NC(=O)C3CCCCC3)sc2c1)C1CCCCC1  26.5 ± 4.1
7. Cc1ccc(-c2csc(Nc3ccc(O)cc3)n2)cc1  26.7 ± 7.1
8. NC(=O)c1c(NC(=O)COc2ccccc2)sc2c1CCC2  27.1 ± 3.2
9. N#CC1=C(N)Oc2c(ccc3ccccc23)C1c1ccccc1 (stereo not given)  27.3 ± 3.3
10. CCOc1cccc(C(=O)Nc2ccc(-c3nc4ccc(C(=O)c5ccccc5)cc4[nH]3)cc2)c1  28.6 ± 4.7
11. C=CCn1c(N2CCC(C(=O)NCCc3ccc(O)c(O)c3)CC2)nc2ccccc21  28.9 ± 6.2
12. C(=N/Nc1nnc2c(n1)[nH]c1ccccc12)/c1c[nH]c2ccccc12  29.6 ± 8
13. CC1(C)Cc2ccccc2/C(=C/C(=O)C(=O)N/N=C/c2ccc(O)c(O)c2)N1  30.1 ± 8.7
14. COc1ccc(C2=Nn3c(nnc3-c3ccc(OC)cc3)SC2)cc1  30.7 ± 4.3
15. Nc1ccc2sc(-c3cc(Cl)c(N)c(Cl)c3)nc2c1  30.8 ± 2.4
16. O=C(N/N=C\c1ccccc1[N+](=O)[O-])c1[nH]nc2c1CCc1ccccc1-2  31.4 ± 3
17. COc1cccc(/C=N/NC(=O)c2n[nH]c3c2CCCC3)c1  31.5 ± 1.1
18. COc1ccc(-c2nn(-c3ccccc3)cc2/C=C/C(=O)O)cc1[N+](=O)[O-]  31.7 ± 4.4
19. Nc1ccc(-c2nc3cc(N)c(Cl)cc3[nH]2)cc1  32.5 ± 3.7
20. Cc1cc(C)c2nc3sc(C(=O)N4CCCCC4)c(N)c3cc2c1  32.5 ± 8
21. O=C(N/N=C/c1ccc(O)c(O)c1)c1cccc(Cl)c1  32.8 ± 3.2
22. O=[N+]([O-])c1ccccc1NC(=S)N/N=C/c1ccc(O)c(O)c1  33.2 ± 4.3
23. Oc1ccc(-c2csc3nc(-c4ccccc4)nn23)c(O)c1  33.9 ± 2.6
24. CCc1cc2c(=O)c(-c3ccc4c(c3)OCCO4)coc2cc1OC  34.7 ± 3.1
25. COc1ccc(/C=N/NC(=O)c2cccc(F)c2)cc1Br  35.4 ± 1.5
26. Oc1ccc(-c2cnc3c(Nc4ccc5[nH]ccc5c4)nccn23)cc1  35.7 ± 5.6
27. O=C(N/N=C/c1cccc(O)c1O)c1ccccn1  37.9 ± 9.1
28. O=C(c1ccccc1)c1c(O)ccc2c(C(=O)c3ccccc3)c(O)ccc12  39.3 ± 7.9
29. O=c1[nH]c(/C=C2\C=Nc3ccccc32)c(O)n1-c1ccc(Cl)cc1  41.4 ± 5.5
30. O=c1cc(-c2ccc(O)c(O)c2)oc2ccccc12  42.2 ± 12
31. Cc1ccc2nc(NC(=O)c3cccc4ccccc34)sc2c1  43.1 ± 7.8
32. Nc1nc(Nc2ccc(Cl)c(Cl)c2)nc2ccccc12  43.5 ± 3.9
33. Cc1ccc(O)c(-c2cc(-c3cccs3)[nH]n2)c1  44.2 ± 7.9
34. CNC(=O)c1ccccc1Nc1cc(NC(=O)Cc2ccc(F)c(F)c2)ncc1C(F)(F)F  54.6 ± 9
35. CCCCNNC(=O)c1ccc(Br)cc1  60.9 ± 6
36. COc1cn(-c2ccc(F)cc2)nc1C(=O)Nc1ccccc1SC  62.7 ± 4.5
37. CCCCNC(=O)c1cc(-c2cccs2)on1  65.1 ± 6.3
38. C=CCNC(=O)c1cc(-c2cccs2)on1  72.1 ± 6
39. Cc1ccc(NC(=S)NC(=O)C(=O)Nc2ccccc2)cc1  139 ± 11
40. Cc1ccc(O)c(N/C=C/C(=O)c2ccc(F)cc2)c1  140 ± 17
